Reference: PubChem BioAssay (Tox21)
Inconclusive results are not listed. A structure can be active in one record and inactive in another. Calls of active or inactive are those of the source. Unless noted, calls follow the shape of the dose curve; as a rule, active = well fitted curve in the direction sought with a large enough effect in the repeat runs; inconclusive = weak or mixed curves; inactive = no such curve, though single readings can be large; an effect the other way counts as inactive or inconclusive. Positions of bridges follow the written chain, without caps; N, C: chain ends. Non-standard residues stand in square brackets, D forms with d. Residues, ends and D or L forms follow the SMILES beside them. *: point of attachment. Dab(CH2SO3H) = N[C@@H](CCNCS(=O)(=O)O)C(=O)O; X3 = CC[C@@H](C)CCCCC(=O)*; Dab = NCC[C@H](N)C(=O)O

Key:
[1] = qHTS assay to identify small molecule antagonists of the thyroid receptor (TR) signaling pathway - cell viability counter screen (AID 743064); also: nearly all actives have a fitted effect of over 50% in size
Method in brief: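 Compounds were tested on GH3.TRE-Luc cells in the presence of T3 at 1 nM final. Following 23.5 h at 37 °C, cell viability was quantified by CellTiter-Fluor.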

[2] = qHTS assay to identify small molecule antagonists of the thyroid receptor (TR) signaling pathway (AID 743065); also: nearly all actives have a fitted effect of over 55% in size; also: potency is read from the fitted curve at half-maximal effect
Method in brief: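 GH3.TRE-Luc rat pituitary cells (two TREs driving luciferase) were dosed with compound, then stimulated with 1 nM T3 (final) for 23.5 h at 37 C. ONE-Glo luminescence was the read-out, with CellTiter-Fluor fluorescence as the cytotoxicity counter-screen.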

[3] = test system: thyroid hormone receptor (rat, GH3 cells); test: qHTS assay to identify small molecule agonists of the thyroid receptor (TR) signaling pathway (AID 743066; calls by dose curve)
[4] = target: Estrogen receptor (Homo sapiens) (UniProt P03372); test: qHTS assay to identify small molecule antagonists of the estrogen receptor alpha (ER-alpha) signaling pathway (AID 743069; active = well fitted curve in the direction sought with a large enough effect in the signal ratio in the repeat runs, not every such curve was filed as active; the % refers to the signal ratio)
Sequence of Estrogen receptor (Homo sapiens) (P03372 whole entry, looked up): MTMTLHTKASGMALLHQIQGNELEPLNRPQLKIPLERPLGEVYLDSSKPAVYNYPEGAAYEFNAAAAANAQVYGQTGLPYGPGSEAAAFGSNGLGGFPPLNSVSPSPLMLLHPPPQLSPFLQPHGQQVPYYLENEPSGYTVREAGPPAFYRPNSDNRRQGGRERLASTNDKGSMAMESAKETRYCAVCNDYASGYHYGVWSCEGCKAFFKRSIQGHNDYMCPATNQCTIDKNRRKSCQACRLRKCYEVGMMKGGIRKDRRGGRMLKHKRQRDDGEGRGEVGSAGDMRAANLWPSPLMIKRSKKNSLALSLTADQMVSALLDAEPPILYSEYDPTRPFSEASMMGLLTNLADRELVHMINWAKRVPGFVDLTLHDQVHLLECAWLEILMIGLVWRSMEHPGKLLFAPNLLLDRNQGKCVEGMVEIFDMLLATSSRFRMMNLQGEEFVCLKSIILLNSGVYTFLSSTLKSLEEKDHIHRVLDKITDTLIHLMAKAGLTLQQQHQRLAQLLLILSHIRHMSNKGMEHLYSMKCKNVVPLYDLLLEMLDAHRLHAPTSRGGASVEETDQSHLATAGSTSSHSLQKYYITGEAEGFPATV
Method in brief: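 Reporter cells (ER-alpha-bla, HEK293 background) are conditioned overnight in stripped-serum medium (2% charcoal-stripped FBS). Compound and 17beta-estradiol exposure runs 18 hr at 37C, 5% CO2.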

[5] = qHTS assay to identify small molecule antagonists of the estrogen receptor alpha (ER-alpha) signaling pathway - cell viability counter screen (AID 743074; calls by dose curve;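 also: HEK293 cells carrying ER-alpha-UAS-bla reporter stimulated with 17beta-estradiol; nearly all actives have a fitted effect of over 45% in size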)
[6] = target: Estrogen receptor (Homo sapiens) (UniProt P03372); test: qHTS assay to identify small molecule agonists of the estrogen receptor alpha (ER-alpha) signaling pathway (AID 743075; calls by dose curve;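 also: HEK293 GripTite cells with ER-alpha and UAS-driven beta-lactamase reporter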)
[7] = target: Estrogen receptor (Homo sapiens) (UniProt P03372); test: qHTS assay to identify small molecule agonists of the estrogen receptor alpha (ER-alpha) signaling pathway using the BG1 cell line (AID 743079); also: nearly all actives have a fitted effect of over 20% in size; also: potency is read from the fitted curve at half-maximal effect
[8] = qHTS assay to identify small molecule antagonists of the estrogen receptor alpha (ER-alpha) signaling pathway using the BG1 cell line (AID 743080; calls by dose curve;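 also: BG1 cells stimulated with 17beta-estradiol alongside compound; nearly all actives have a fitted effect of over 25% in size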; also: potency is read from the fitted curve at half-maximal effect)
Method in brief: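 Luminescence from a 4×ERE-luciferase reporter in BG1-Luc-4E2 cells served as read-out. Cells, pre-cultured 5 days in stripped-serum phenol-red-free medium, were exposed to compound with 17beta-estradiol co-stimulation for 21.5 h at 37 C.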

[9] = qHTS assay to identify small molecule antagonists of the estrogen receptor alpha (ER-alpha) signaling pathway using the BG1 cell line - cell viability counter screen (AID 743081);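 also: compound given together with 17beta-estradiol as the ER stimulus; series mostly up to about 70 µM; nearly all actives have a fitted effect of over 45% in size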
Aromatase (Homo sapiens) = Aromatase (Homo sapiens) (UniProt P11511); test: qHTS assay to identify aromatase inhibitors (AID 743083); also: series mostly up to about 70 µM; nearly all actives have a fitted effect of over 55% in size
Sequence of Aromatase (Homo sapiens) (P11511 whole entry, looked up): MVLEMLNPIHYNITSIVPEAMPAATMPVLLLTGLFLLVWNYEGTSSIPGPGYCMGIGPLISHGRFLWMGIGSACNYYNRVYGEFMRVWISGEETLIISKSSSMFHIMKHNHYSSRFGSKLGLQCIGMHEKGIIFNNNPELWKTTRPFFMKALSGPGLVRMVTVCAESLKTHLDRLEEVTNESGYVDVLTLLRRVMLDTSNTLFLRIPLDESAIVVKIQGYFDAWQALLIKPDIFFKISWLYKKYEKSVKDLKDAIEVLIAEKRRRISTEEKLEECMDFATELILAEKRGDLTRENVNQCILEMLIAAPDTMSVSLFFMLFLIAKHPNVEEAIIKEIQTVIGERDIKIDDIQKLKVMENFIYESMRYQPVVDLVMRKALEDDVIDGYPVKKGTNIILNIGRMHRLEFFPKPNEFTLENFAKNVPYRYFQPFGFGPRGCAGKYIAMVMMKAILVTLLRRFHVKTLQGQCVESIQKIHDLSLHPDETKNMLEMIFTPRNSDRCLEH

[10] = qHTS assay to identify aromatase inhibitors - cell viability counter screen (AID 743084);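 also: cells stimulated with testosterone during compound exposure; nearly all actives have a fitted effect of over 55% in size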
[11] = target: Aryl hydrocarbon receptor (Homo sapiens) (UniProt P35869); test: qHTS assay to identify small molecule that activate the aryl hydrocarbon receptor (AhR) signaling pathway (AID 743085); also: nearly all actives have a fitted effect of over 15% in size; also: potency is read from the fitted curve at half-maximal effect;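 as to activation: HG2L7.5c1 human HepG2 liver cells with stably integrated DRE-driven firefly reporter; series mostly up to about 70 µM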
Sequence of Aryl hydrocarbon receptor (Homo sapiens) (P35869 whole entry, looked up): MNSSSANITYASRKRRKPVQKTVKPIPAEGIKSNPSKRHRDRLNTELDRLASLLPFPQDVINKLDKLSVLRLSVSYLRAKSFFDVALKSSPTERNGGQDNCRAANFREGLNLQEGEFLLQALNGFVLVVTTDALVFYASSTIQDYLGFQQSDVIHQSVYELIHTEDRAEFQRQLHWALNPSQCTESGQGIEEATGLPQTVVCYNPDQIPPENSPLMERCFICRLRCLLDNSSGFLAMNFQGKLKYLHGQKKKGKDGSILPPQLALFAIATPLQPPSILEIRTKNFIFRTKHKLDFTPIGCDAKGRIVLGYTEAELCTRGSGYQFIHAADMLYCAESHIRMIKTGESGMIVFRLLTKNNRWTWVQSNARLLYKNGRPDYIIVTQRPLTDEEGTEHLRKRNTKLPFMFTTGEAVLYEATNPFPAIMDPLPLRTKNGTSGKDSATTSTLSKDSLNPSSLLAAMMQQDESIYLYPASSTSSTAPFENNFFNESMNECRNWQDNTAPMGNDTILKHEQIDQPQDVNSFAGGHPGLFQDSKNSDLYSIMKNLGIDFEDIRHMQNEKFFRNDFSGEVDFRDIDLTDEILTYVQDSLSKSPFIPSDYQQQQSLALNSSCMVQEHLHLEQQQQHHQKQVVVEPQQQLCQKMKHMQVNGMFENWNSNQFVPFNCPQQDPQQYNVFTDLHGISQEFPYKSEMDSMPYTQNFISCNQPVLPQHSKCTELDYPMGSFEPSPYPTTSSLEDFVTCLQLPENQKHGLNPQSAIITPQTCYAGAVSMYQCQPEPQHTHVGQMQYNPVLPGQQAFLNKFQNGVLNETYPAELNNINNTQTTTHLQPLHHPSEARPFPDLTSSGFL
Method in brief: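 24 h compound exposure, 37C, HepG2-derived HG2L7.5c1 cells with DRE-responsive luciferase. Readouts: fluorescence viability, then luminescence at room temperature after 30 min.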

[12] = qHTS assay to identify small molecule that activate the aryl hydrocarbon receptor (AhR) signaling pathway - cell viability counter screen (AID 743086);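 also: HepG2 liver cells carrying the AhR DRE luciferase reporter; series mostly up to about 70 µM; nearly all actives have a fitted effect of over 45% in size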
Method in brief: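 HepG2-AhR-luc (HG2L7.5c1) cells, 4000/well, treated 24 h at 37 C with compound; viability measured as CellTiter-Fluor fluorescence after 30 min in the same wells as the luciferase read.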

[13] = target: Peroxisome proliferator-activated receptor gamma (Homo sapiens) (UniProt P37231); test: qHTS assay to identify small molecule agonists of the peroxisome proliferator-activated receptor gamma (PPARg) signaling pathway (AID 743094; active = well fitted activation curve with a large enough effect in the signal ratio in the repeat runs, not every such curve was filed as active; the % refers to the signal ratio)
Sequence of Peroxisome proliferator-activated receptor gamma (Homo sapiens) (P37231 whole entry, looked up): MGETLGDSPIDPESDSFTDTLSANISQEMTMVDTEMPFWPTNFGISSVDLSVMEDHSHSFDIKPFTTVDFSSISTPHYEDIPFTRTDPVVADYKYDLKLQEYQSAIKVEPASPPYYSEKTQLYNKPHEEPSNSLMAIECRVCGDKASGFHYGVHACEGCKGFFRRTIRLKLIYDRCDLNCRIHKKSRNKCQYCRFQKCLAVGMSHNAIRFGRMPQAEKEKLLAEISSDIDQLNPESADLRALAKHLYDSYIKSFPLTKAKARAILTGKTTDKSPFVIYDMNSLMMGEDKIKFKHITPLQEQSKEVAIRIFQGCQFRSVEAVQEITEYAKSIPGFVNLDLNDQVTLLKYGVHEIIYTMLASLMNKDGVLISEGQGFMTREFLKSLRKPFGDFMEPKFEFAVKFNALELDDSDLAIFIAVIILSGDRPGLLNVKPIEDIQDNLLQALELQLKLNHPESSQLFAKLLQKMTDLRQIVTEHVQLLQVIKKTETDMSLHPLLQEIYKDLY
Method in brief: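 Quantitative HTS agonist mode: stable HEK293H line with UAS-beta-lactamase reporter under PPARg control, 17 h compound exposure at 37C, fluorescence after 1 h FRET substrate loading at room temperature.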

Measured: Potency

CC1CCCC(C)N1NC(=O)c1ccc(Cl)c(S(N)(=O)=O)c1 (centres undefined)
inactive: all assays above

O=P(O)(O)CP(=O)(O)O
inactive: all assays above

OCC1(CO)COC(C(Cl)(Cl)Cl)OC1
inactive: all assays above

CSCCC(N)C(=O)O (centres undefined)
inactive: all assays above

CCCCCCCCCC(=O)NO
inactive: all assays above

C=CC[N+]1([C@H]2C[C@H]3[C@@H]4CC[C@H]5C[C@H](O)[C@@H](N6CCOCC6)C[C@]5(C)[C@H]4CC[C@]3(C)[C@H]2OC(C)=O)CCCC1
active: [7] 26.6 µM
inactive: all other assays above

CC1(C)CCC(NC(=O)[C@@H](N)CCC(=O)O)CC1
inactive: all assays above

CCC(=O)OC(OP(=O)(CCCCc1ccccc1)CC(=O)N1C[C@H](C2CCCCC2)C[C@H]1C(=O)O)C(C)C (some centres undefined)
inactive: all assays above

COc1ccc(/C=C/C(=O)O)cc1
inactive: all assays above

O=C(O)/C=C/C(=O)Nc1ccc(S(=O)(=O)Nc2nccs2)cc1
inactive: all assays above

NC[C@H]1O[C@H](O[C@H]2[C@H](O)[C@@H](O[C@H]3O[C@H](CO)[C@@H](O)[C@H](N)[C@H]3O)[C@H](N)C[C@@H]2N)[C@H](N)C[C@@H]1O
inactive: all assays above

Cc1ccc(C(C)(C)c2ccc(C)cc2)cc1
inactive: all assays above

C[S+](C)CCC(N)C(=O)O (centres undefined)
inactive: all assays above

CC12CCC(C1)C(C)(C)C2=O (centres undefined)
inactive: all assays above

CC(C)CCC[C@@H](C)[C@H]1CC[C@H]2[C@@H]3CC=C4C[C@@H](O)CC[C@]4(C)[C@H]3CC[C@]12C
inactive: all assays above

NC[C@@H]1CC[C@@H](N)[C@@H](O[C@H]2[C@H](O)[C@@H](O[C@H]3O[C@H](CO)[C@@H](O)[C@H](N)[C@H]3O)[C@H](N)C[C@@H]2N)O1
active: [7] 11.9 µM
inactive: all other assays above

CCOC(=O)COc1ccc2c(=O)cc(-c3ccccc3)oc2c1
inactive: all assays above

C[C@H](NCCc1ccc(O)cc1)[C@H](O)c1ccc(O)cc1
inactive: all assays above

N=C(N)n1cccn1
inactive: all assays above

CC(=O)N[C@@H](C=O)[C@H](O)[C@H](O)[C@@H](O)CO
inactive: all assays above

CCOc1ccc(NC(=S)Nc2ccc(OCC)cc2)cc1
inactive: all assays above

CC[C@@H](C)CCCCC(=O)N[C@@H](CCNCS(=O)(=O)O)C(=O)N[C@H](C(=O)N[C@@H](CCNCS(=O)(=O)O)C(=O)N[C@H]1CCNC(=O)[C@H]([C@@H](C)O)NC(=O)[C@H](CCNCS(=O)(=O)O)NC(=O)[C@H](CCNCS(=O)(=O)O)NC(=O)[C@H](CC(C)C)NC(=O)[C@@H](CC(C)C)NC(=O)[C@H](CCNCS(=O)(=O)O)NC1=O)[C@@H](C)O (X3-[Dab(CH2SO3H)]T[Dab(CH2SO3H)][Dab][Dab(CH2SO3H)][dL]L[Dab(CH2SO3H)][Dab(CH2SO3H)]T; lactam 4-C)
not listed: [13]
inactive: all other assays above

CC1(C)S[C@@H]2[C@H](N3C(=O)C(c4ccccc4)NC3(C)C)C(=O)N2[C@H]1C(=O)O (some centres undefined)
inactive: all assays above

NC(=O)[C@@H]1CCCN1C(=O)[C@H](Cc1cnc[nH]1)NC(=O)[C@@H]1CCC(=O)N1
inactive: all assays above

CC(C)[C@H](NC(=O)[C@H](CC(=O)O)NC(=O)[C@H](CCCCN)NC(=O)[C@@H](N)CCCN=C(N)N)C(=O)N[C@@H](Cc1ccc(O)cc1)C(=O)O (H-RKDVY-OH)
inactive: all assays above

O=C1c2c(O)cccc2[C@H]([C@@H]2O[C@H](CO)[C@@H](O)[C@H](O)[C@H]2O)c2cc(CO)cc(O)c21
13.3 µM (active) and inactive: [7]
inactive: all other assays above

CN[C@H](CC(C)C)C(=O)N[C@H]1C(=O)N[C@@H](CC(N)=O)C(=O)N[C@H]2C(=O)N[C@H]3C(=O)N[C@H](C(=O)N[C@@H](C(=O)O)c4cc(O)cc(O)c4-c4cc3ccc4O)[C@H](O)c3ccc(c(Cl)c3)Oc3cc2cc(c3O[C@@H]2O[C@H](CO)[C@@H](O)[C@H](O)[C@H]2O[C@H]2C[C@](C)(N)C(O)[C@H](C)O2)Oc2ccc(cc2Cl)[C@H]1O (some centres undefined)
inactive: all assays above

COc1ccc(/C=C/C(=O)Nc2ccccc2C(=O)O)cc1OC
active: [2] 4.73 µM | [8] 8.41 µM | [11] 3.35 µM
inactive: all other assays above

Nc1cc(Cl)c(NC2=NCCN2)c(Cl)c1
inactive: all assays above

CO[C@H]1C[C@H](O[C@H]2[C@H](C)[C@@H](O[C@@H]3O[C@H](C)C[C@H](N(C)C)[C@H]3O)[C@@H](C)C[C@]3(CO3)C(=O)[C@H](C)[C@@H](O)[C@@H](C)[C@@H](C)OC(=O)[C@@H]2C)O[C@@H](C)[C@@H]1O
inactive: all assays above
